# Laboratory results as given in PubChem BioAssay AID1210 (NMMLSC, 2008).
# Active and inactive are the calls of the source.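 Rule for the calls: active = blocks over 70% of labeled estradiol binding at 10 µM, or over a set limit at 100 nM; inactive = the rest.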
# Target: Estrogen receptor beta (Homo sapiens) (UniProt Q92731)
# Experiment: displacement of fluorescent estrogen from ERbeta – cell-based, Cos7 ERbeta-GFP, flow cytometry, primary screen (AID 1210);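 note: 0% = DMSO vehicle wells and 100% = complete loss of labeled estradiol signal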
# Conditions: fluorescent estrogen binding, stronger effect = higher value
# [1] = ligand binding inhibition, at 0.1 µM
# Sequence of Estrogen receptor beta (Homo sapiens) (Q92731 whole entry, looked up): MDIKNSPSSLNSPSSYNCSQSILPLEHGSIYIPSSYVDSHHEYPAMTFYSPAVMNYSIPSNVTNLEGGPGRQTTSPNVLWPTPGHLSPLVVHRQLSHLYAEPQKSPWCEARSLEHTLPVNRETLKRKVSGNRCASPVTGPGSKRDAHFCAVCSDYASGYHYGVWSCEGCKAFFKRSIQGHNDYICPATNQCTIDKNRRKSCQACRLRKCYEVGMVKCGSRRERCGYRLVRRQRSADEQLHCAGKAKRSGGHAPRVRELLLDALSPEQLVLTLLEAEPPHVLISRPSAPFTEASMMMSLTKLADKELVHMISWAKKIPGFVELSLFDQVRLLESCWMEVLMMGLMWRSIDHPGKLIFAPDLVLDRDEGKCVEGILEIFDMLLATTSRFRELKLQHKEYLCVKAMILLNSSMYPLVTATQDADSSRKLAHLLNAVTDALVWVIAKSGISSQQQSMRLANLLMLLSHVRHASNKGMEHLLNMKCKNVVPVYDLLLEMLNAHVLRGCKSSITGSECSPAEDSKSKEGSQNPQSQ
SMILES,inhibition (at 10 µM),inhibition [1]
CCOc1ccccc1N1CSC2=C(C#N)C(c3c(OC)ccc4ccccc34)CC(=O)N2C1 (stereo not given),35% (inactive),28%
Oc1ccc(C2=Nn3c(nnc3-c3ccco3)SC2)cc1O,32% (inactive),1%
COc1ccc2c(c1)[nH]c1c(=O)n(N)cnc12,4% (inactive),30%
Cc1nnc(Oc2ccccc2F)c2ccccc12,47% (inactive),38%
COc1ccc2nc3oc(C(=O)N4CCN(c5cccc(C(F)(F)F)c5)CC4)cc3cc2c1,24% (inactive),47%
CCn1c(SCC(=O)Nc2cccc(F)c2)nnc1-c1cc2cc(Br)ccc2o1,39% (inactive),12%
C[C@@H]1O[C@@H](Oc2c(-c3cc(O)c(O)c(O)c3)oc3cc(O)cc(O)c3c2=O)[C@H](O)[C@H](O)[C@H]1O,31% (inactive),30%
CCOC(=O)C1=c2/c(=C/c3ccccc3OC)c(N)c(C#N)n2C(=O)C(c2ccccc2OC)S1 (stereo not given),34% (inactive),46%
Cc1ccccc1-n1nc(-c2ccc(N)cc2)cc1N,25% (inactive),21%
CCCc1cc(-n2ccnc2)n2c(nc3ccccc32)c1C#N,32% (active),75%
C=CCn1c(=O)c(C#N)cc2c(=O)n3ccccc3nc21,39% (inactive),22%
O=C(CSc1nnc(-c2ccc(OC(F)F)cc2)o1)NC(=O)NCc1ccco1,39% (inactive),44%
Cc1cc(=O)[nH]c(SCC(=O)NCc2ccco2)n1,59% (inactive),3%
CCC(=O)Oc1ccc(C(CC)C(CC)c2ccc(OC(=O)CC)cc2)cc1 (stereo not given),82% (active),83%
Oc1ccc(C=Nc2ccc(N3CCOCC3)cc2)c(O)c1,51% (inactive),63%
CC(C)C1Nc2c(O)cc(Cl)c([N+](=O)[O-])c2C2C=CCC21 (stereo not given),28% (inactive),5%
Cn1ccnc1SCC(=O)Nc1ccc2nc(SCC(=O)NC3CC3)sc2c1,46% (inactive),38%
COc1cccc(C2Nc3c(F)cc(Br)cc3C3C=CCC32)c1OC (stereo not given),40% (active),74%
COc1cc2c(cc1OC)C(Cc1ccc(O)cc1)NCC2 (stereo not given),23% (inactive),13%
CCN(CC)c1ccc2c(c1)oc(=O)c1c(Cl)cc(=O)oc12,33% (inactive),18%
Cc1occc1C(=O)NCc1cccc(CNC(=O)c2ccoc2C)c1,2% (inactive),10%
Oc1ccc(-c2cn3c(n2)SCC3)cc1,64% (inactive),10%

SMILES,inhibition (at 10 µM),inhibition [1]
COc1ccc(C2CC(=O)Nc3ccccc3S2(=O)=O)cc1OC (stereo not given),5% (inactive),20%
CS(=O)(=O)c1ccc2nc(NC(=O)CCC(=O)c3cccs3)sc2c1,62% (inactive),9%
Nc1ccc2oc(-c3ccc4nc[nH]c4c3)nc2c1,62% (inactive),2%
Cc1nc2sccn2c1-c1nc(-c2cc3ccccc3o2)cs1,43% (inactive),9%
N#Cc1ccc(-c2cccnc2)nc1SCC(=O)Nc1sc2c(c1C#N)CCC2,0% (inactive),10%
Cc1ccc2[nH]c(=O)c(C3C(C#N)=C(N)Oc4c3ccc3cccnc43)cc2c1 (stereo not given),44% (inactive),24%
CCOC(=O)Cn1cnc2sc3c(c2c1=O)CCC3,37% (inactive),28%
Cc1ccc(NC(=O)CSc2nc3ccccc3c3nc4ccccc4n23)cc1,59% (inactive),7%
CC1CCN(S(=O)(=O)c2ccc(NC(=O)Cc3cccs3)cc2)CC1,36% (inactive),33%
CCCN(CCC)S(=O)(=O)c1ccc(NC(=O)Cc2cccs2)cc1,46% (inactive),20%
Cc1ccc(C(=O)CSC2=C(C#N)C(c3ccco3)CC(=O)N2)c(C)c1 (stereo not given),54% (inactive),14%
CCNC(=O)c1ccc2c(c1)C1C3CCC(C3)C1C(c1ccccc1)N2 (stereo not given),29% (inactive),58%
Cc1ccccc1Nc1nnc(SCC(=O)NC(=O)NCc2ccco2)s1,0% (active),67%
COC(=O)C1=C(O)/C(=C\c2ccc(CNC(=O)C(=O)Nc3ccc(C)c(C)c3)o2)N=C1C,42% (inactive),20%
Cc1cc2oc(=O)cc(COC(=O)c3n[nH]c4ccccc34)c2cc1C,68% (inactive),18%
CCSc1nnc(NC(=O)C2Cc3ccccc3CN2C(=O)c2ccco2)s1 (stereo not given),45% (inactive),34%
Clc1ccc(Sc2cc(N3CCOCC3)nc(-c3ccccc3)n2)cc1,36% (inactive),18%
O=C(c1cccs1)N1N=C(c2ccc(O)cc2)CC1c1ccccc1 (stereo not given),68% (inactive),23%
O=C(OCC(=O)N1CCN(C(=O)c2ccco2)CC1)c1cc(-c2ccco2)nc2ccccc12,25% (inactive),33%
O=C(Cc1ccccc1)Nc1ccc2oc(-c3cccnc3)nc2c1,65% (inactive),20%
COc1ccc(C2Nc3ccccc3C(=O)N2c2ccccc2)cc1Cn1cc([N+](=O)[O-])cn1 (stereo not given),26% (inactive),45%
CCOc1cccc2cc(-c3nnc(NCc4ccco4)s3)c(=O)oc12,26% (inactive),28%

SMILES,inhibition (at 10 µM),inhibition [1]
O=c1c(OC2OC(CO)C(O)C(O)C2O)c(-c2ccc(O)c(O)c2)oc2cc(O)cc(O)c12 (stereo not given),36% (inactive),46%
CCC1(C)NC(=O)N(CC(=O)Nc2sc3c(c2C(N)=O)CCC3)C1=O (stereo not given),58% (inactive),39%
O=c1[nH]c(N/N=C/c2ccc(O)cc2)nc2ccccc12,34% (inactive),13%
COc1cc(C(Nc2ccccn2)c2ccc3ccc(C)nc3c2O)cc(OC)c1O (stereo not given),0% (inactive),20%
CC1(C)CCCN(C(=O)c2coc(=O)c(Br)c2)C1,49% (inactive),18%
Cc1nn2cc(-c3ccc(N)cc3)nc2s1,23% (inactive),15%
FC(F)(F)c1ccc2c(c1)C1C=CCC1C(c1ccncc1)N2 (stereo not given),0% (inactive),51%
Cc1oc(-c2ccc(Cl)cc2)cc1-c1nn2c(-c3ccoc3C)nnc2s1,57% (inactive),29%
CCCCn1c(NC(=O)CC)c(C#N)c2nc3ccccc3nc21,47% (inactive),17%
CCCCN(CCCC)S(=O)(=O)c1ccc(NC(=O)Cc2cccs2)cc1,50% (inactive),19%
NC(=S)n1[nH]c(-c2ccc([N+](=O)[O-])cc2)c(N=Nc2ccc(O)cc2)c1=O,35% (inactive),15%
Cc1ccc(OCCN2CCN(CC(O)Cn3c4ccccc4c4ccccc43)CC2)cc1 (stereo not given),62% (inactive),31%
O=C(Oc1ccc2c(c1)OCO2)c1cc2c(s1)CCC2,52% (inactive),48%
COc1cccc(-n2nnnc2SCC(=O)Nc2ccc(C(C)=O)cc2)c1,61% (inactive),51%
O=C(CSc1nnc(SCC(=O)c2ccco2)s1)c1ccco1,56% (inactive),33%
Nc1ccc(N2CCN(C(=O)c3ccco3)CC2)cc1,49% (inactive),25%
COc1ccccc1-c1nnc2sc(-c3cnccn3)nn12,40% (inactive),17%
O=c1nc2s/c(=C\c3ccco3)c(=O)n2nc1Cc1ccc(F)cc1,16% (inactive),35%
CC1CC(C(F)(F)C(F)(F)F)n2nc(C(=O)O)cc2N1 (stereo not given),58% (inactive),27%
Cc1c(N=Cc2ccc(O)c(Br)c2)cccc1[N+](=O)[O-],33% (inactive),34%
NS(=O)(=O)c1ccc2c(c1)C1C=CCC1C(C1CC=CCC1)N2 (stereo not given),14% (inactive),2%
O=C(Nc1cccc2cccc(NC(=O)c3ccco3)c12)c1ccco1,24% (inactive),22%

SMILES,inhibition (at 10 µM),inhibition [1]
N=c1c(C(=O)NCc2ccc(F)cc2)cc2c(=O)n3ccccc3nc2n1Cc1cccnc1,30% (inactive),34%
O=c1c2c([nH]c3ccccc13)C(=C1CCCC1)CC2,42% (inactive),11%
CCOc1cc(C2CC(=O)c3c(ccc4ccccc34)N2)ccc1O (stereo not given),19% (inactive),8%
Cc1nc(-c2ccc(O)c(O)c2)cs1,31% (inactive),4%
Cc1ccc(Cc2cncc(O)c2)cc1S(=O)(=O)O,0% (inactive),13%
COc1ccc(OC)c(C2Nc3c(Cl)ccc(C(=O)O)c3C3C=CCC32)c1 (stereo not given),0% (inactive),52%
c1ccc(OCc2nnc3sc(C4COc5ccccc5O4)nn23)cc1 (stereo not given),29% (inactive),28%
Cn1nc([N+](=O)[O-])c2c(-c3nc4ccccc4s3)c(N)n(C3CCCCC3)c2c1=O,18% (inactive),34%
CC(Cc1ccc(O)c(O)c1)C(C)Cc1ccc(O)c(O)c1 (stereo not given),65% (inactive),18%
O=C(Cc1cccs1)Nc1ccc(S(=O)(=O)N2CCCCC2)cc1,37% (inactive),38%
CCn1c(=NC(=O)c2ccc(N3C(=O)CCC3=O)cc2)sc2c(OC)ccc(OC)c21,64% (inactive),57%
CNc1nnc(-c2cc3cc(Cl)ccc3oc2=O)s1,0% (inactive),4%
COc1ccc2c(c1)c(=O)oc1cc(OCC(=O)N3CCC(C)CC3)ccc12,52% (inactive),35%
COc1ccc(C2CC(c3cccs3)=NN2c2ccc(C=O)cc2)cc1 (stereo not given),42% (inactive),29%
CCN(c1ccccc1)S(=O)(=O)c1ccc2[nH]cc(C(=O)NCCOC)c(=O)c2c1,35% (inactive),30%
Nc1ccc2oc(-c3ccccc3Cl)cc(=O)c2c1O,25% (inactive),26%
C[C@]12CC[C@@H]3c4ccc(O)cc4[C@@H](O)C[C@H]3[C@@H]1CC[C@@H]2O,74% (active),56%
COc1cc(C=C(c2nc3ccccc3s2)c2nc3ccccc3s2)ccc1O,31% (inactive),57%
O=C(CSc1nc2c(cnn2-c2ccccc2)c(=O)[nH]1)c1ccc(Cl)cc1,39% (inactive),34%
